# In PMC3218832:
# Molecular target: T1, C-Rel subunit;p52 subunit (Homo sapiens;Homo sapiens, UniProt Q04864;Q00653 1-285;4-332)
# T1 sequence 1: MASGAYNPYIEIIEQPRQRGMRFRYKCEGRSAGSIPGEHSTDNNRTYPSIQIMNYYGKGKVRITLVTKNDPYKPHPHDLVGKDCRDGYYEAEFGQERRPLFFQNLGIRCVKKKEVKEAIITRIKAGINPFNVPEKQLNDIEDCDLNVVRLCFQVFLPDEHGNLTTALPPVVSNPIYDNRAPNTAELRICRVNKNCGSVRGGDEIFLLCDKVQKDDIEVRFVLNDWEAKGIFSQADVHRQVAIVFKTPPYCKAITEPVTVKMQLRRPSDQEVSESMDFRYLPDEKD
# T1 sequence 2: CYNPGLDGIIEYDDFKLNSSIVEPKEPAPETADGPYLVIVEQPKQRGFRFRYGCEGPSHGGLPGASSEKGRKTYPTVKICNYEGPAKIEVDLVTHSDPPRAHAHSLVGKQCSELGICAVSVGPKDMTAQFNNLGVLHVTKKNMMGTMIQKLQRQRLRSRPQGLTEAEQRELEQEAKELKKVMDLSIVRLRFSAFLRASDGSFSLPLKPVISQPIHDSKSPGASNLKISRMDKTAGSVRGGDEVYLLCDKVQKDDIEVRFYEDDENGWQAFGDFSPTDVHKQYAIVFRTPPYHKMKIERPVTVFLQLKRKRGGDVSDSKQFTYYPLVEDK
# Assay: protein binding microarray; high values mean tight binding
# Conditions: dsDNA, one strand shown
row,Sequence,binding signal [z-score]
1,CAATGGTTCCT,-0.857
2,AAATACACCCC,0.187
3,CAAAATGCCCT,-0.0299
4,AAAGGATCCCT,-0.634
5,CGAAGCATCCT,-1
6,GGGTGTTCCCC,2.56
7,AGGATCTCCCC,0.953
8,GAGAATTCCCT,1.33
9,GAAATAGTCCC,0.853
10,CGAGTGACCCT,-0.744
11,CGAAAGGCCCT,-0.62
12,CGATGTCTCCT,-0.895
13,AGATTTATCCC,-0.0889
14,CGGAGTATCCC,-0.0756
15,GGAAGAACCCC,0.755
16,GGGGTGTTCCT,0.791
17,AGGAGTGTCCC,0.486
18,AGGGAGTTCCT,0.64
19,CAGGTACCCCT,0.274

row,Sequence,binding signal [z-score]
1,GGAGGAGTCCC,0.541
2,GAATAACTCCT,-0.791
3,CGGTTTACCCC,1.04
4,CAATTCGTCCC,0.00577
5,GGATAGTCCCT,1.82
6,CGGTAAACCCT,0.186
7,GAGGAAATCCT,-0.369
8,CAGTGACCCCT,-0.427
9,CAGTGCATCCT,-0.988
10,CAGGGGTTCCT,0.485
11,CGGAAGCTCCT,-0.785
12,GAAAACATCCC,-0.211
13,AGATAGATCCT,-0.98
14,AGATGGTCCCC,0.217
15,GAAAATATCCT,-0.675
16,CAAGTAATCCC,-0.302
17,GGAAGTTTCCC,1.15
18,GAGGAGGCCCT,-0.766
19,GAGAACTTCCT,-0.645
